Laboratory results taken from the supplement of paper PMC7801607.

Columns and labels:
CHO = assay: % viability of CHO cells (MTT); higher = less toxic; conditions: 48 h
Summary of the method: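 CHO cells seeded at 10^6 cells/well were exposed to compound at 2 or 20 µM for 48 h. Survival, as percent of untreated cells, was measured with the colorimetric tetrazolium (MTT) assay.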

HepG2-A16-CD81 = assay: % inhibition of HepG2 viability (CellTiter-Glo); higher = more toxic; conditions: 5 µM;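 further: HepG2-A16-CD81 hepatoma cells plated as in the liver-stage assay but without sporozoites, with DMSO wells as negative and 25 µM puromycin as positive control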
[1] = system: Plasmodium falciparum NF54 stage IV/V gametocytes; assay: % inhibition of gametocyte viability (PrestoBlue); higher = more inhibition; conditions: 48 h
Summary of the method: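 Compound was tested at 1 or 5 µM against Stage IV/V NF54 gametocytes plated at 100 µL/well (2% gametocytaemia, 5% haematocrit). After 48 h of stationary, hypoxic incubation at 37 °C, 10 µL PrestoBlue was added for 2 h before reading 612 nm fluorescence from 70 µL of transferred supernatant. Gametocyte viability inhibition, as a percentage, was scaled against vehicle and kill controls from a single run.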

[2] = system: Plasmodium falciparum NF54 asexual blood stage; assay: % inhibition of asexual blood stage proliferation (pLDH); higher = more inhibition; conditions: 72 h
Summary of the method: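 In 96-well plates, compound at 2 or 20 µM was added to Plasmodium falciparum NF54 ring-stage cultures (1% haematocrit, 2% parasitaemia). Plates were incubated for 72 h at 37 °C in 4% CO2, 3% O2 and 93% N2, and survival was then read at 620 nm using the parasite lactate dehydrogenase assay. Inhibition of asexual proliferation, expressed as a percentage, was normalised to controls.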

[3] = system: Plasmodium falciparum NF54 stage IV/V gametocytes; assay: % inhibition of gametocyte viability (ATP bioluminescence); higher = more inhibition; conditions: 24 h
Summary of the method: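 Density gradients were used to enrich stage IV/V NF54 gametocytes, which were then seeded into 96-well plates at 30,000 per well with compound at 1 or 5 µM. The plates were incubated at 37 °C for 24 h, and ATP was measured with the Promega BacTiter Glo bioluminescence system. Percent inhibition of gametocyte viability was normalised to the plate controls from a single run.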

[4] = system: Plasmodium falciparum NF54 stage IV/V gametocytes; assay: % inhibition of gametocyte viability (luciferase reporter); higher = more inhibition; conditions: 48 h
Summary of the method: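 Luminescence from 30 µL lysate combined with 30 µL Promega luciferin substrate was recorded on a GloMax-Multi+ reader using 10 s integration. The lysate came from stage IV/V NF54-Pfs16-GFP-Luc gametocytes (2% gametocytaemia, 2% haematocrit) held with compound at 1 or 5 µM for 48 h at 37 °C under stationary, hypoxic conditions. Percent inhibition was normalised against controls run once.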

SMILES | % viability of CHO cells (CHO; 2 µM) | % viability of CHO cells (CHO; 20 µM) | % inhibition of HepG2 viability (HepG2-A16-CD81) | % inhibition of gametocyte viability ([1]; 1 µM) | % inhibition of gametocyte viability ([1]; 5 µM) | % inhibition of asexual blood stage proliferation ([2]; 2 µM) | % inhibition of asexual blood stage proliferation ([2]; 20 µM) | % inhibition of gametocyte viability ([3]; 1 µM) | % inhibition of gametocyte viability ([3]; 5 µM) | % inhibition of gametocyte viability ([4]; 1 µM) | % inhibition of gametocyte viability ([4]; 5 µM)
CCc1ccccc1OCCN1CCCCCC1 | 96.9% | 109% | 14% | 15.5% | 15.2% | 10.6% | 87.1% | 6.82% | < 0% | < 0% | 2.04%
CCOC(=O)/C=C/[C@H](C[C@@H]1CCNC1=O)NC(=O)[C@@H](CC(=O)[C@@H](NC(=O)c1cc(C)on1)C(C)C)Cc1ccc(F)cc1 | 124% | 129% | 2.38% | 27.5% | 17.3% | 16.3% | 53.7% | 4.33% | < 0% | 1.29% | 10.2%
OC[C@@H]1CC[C@H](n2cnc3c(O)ncnc32)O1 | 119% | 114% | -1.26% | 1.35% | 4.95% | 47.1% | 26.7% | < 0% | < 0% | 0.0967% | < 0%
N#C/C(=C1/SC[C@H](c2ccc(Cl)cc2Cl)S1)n1ccnc1 | 113% | 118% | 10% | 11.8% | 16.4% | 48.7% | 22.8% | < 0% | < 0% | < 0% | 1.63%
CC[N+]1(C/C2=C/CCCCCC2)CCC(NC(=O)C2c3cc(Cl)ccc3Oc3ccc(Cl)cc32)CC1 (stereo not given) | 100% | 75.9% | 7.74% | < 0% | 41.9% | 21.8% | 101% | < 0% | 44% | 7.3% | 34%
NC(=O)c1ccc(I)c([N+](=O)[O-])c1 | 110% | 112% | 14.3% | 17.8% | 30.4% | 1.16% | 51.2% | < 0% | < 0% | 0.24% | < 0%
COc1cc(C)c2c(Oc3cccc(C(F)(F)F)c3)c(OC)cc(NC(C)CCCN)c2n1 (stereo not given) | 95.6% | -0.735% | 3.86% | 47.9% | 71.7% | 56.5% | 92.1% | < 0% | 70% | < 0% | 79.6%
CCn1cc(C(=O)O)c(=O)c2cc(F)c(N3CCNC(C)C3)c(F)c21 (stereo not given) | 104% | 102% | 0.454% | 34.9% | 43.8% | 36.8% | 28.9% | < 0% | < 0% | < 0% | < 0%
O=C(/C=C/n1cnc(-c2cc(C(F)(F)F)cc(C(F)(F)F)c2)n1)NNc1cnccn1 | 102% | 103% | -11.2% | 11.2% | -0.3% | -23.5% | 56.5% | 0.272% | < 0% | 0.0379% | < 0%
Cc1c(N)cccc1Cn1ccc(OCCc2cccs2)cc1=O | 240% | 54.9% | 5.54% | < 0% | < 0% | 6.4% | 22.2% | 0.516% | < 0% | < 0% | < 0%
CC(=O)N1CCN(c2ccc(OCC3COC(Cn4ccnc4)(c4ccc(Cl)cc4Cl)O3)cc2)CC1 (stereo not given) | 105% | 60.1% | 0.653% | 6.22% | < 0% | 2.92% | 64.4% | < 0% | < 0% | < 0% | < 0%
CC[C@@H]1C(=O)OC[C@@H]1Cc1cncn1C | 111% | 110% | -1.73% | < 0% | < 0% | 5.57% | 14.4% | < 0% | < 0% | < 0% | 10.7%
Nc1cnn(C2OC(CO)C(O)C2O)c(=O)n1 (stereo not given) | 109% | 110% | 9.61% | < 0% | 12.5% | 61.7% | 38.4% | 3.6% | < 0% | 4.96% | 6.45%
Cc1cc(C)n2nc(C(=O)NS(=O)(=O)c3c(C)cccc3OC(F)(F)F)nc2n1 | 110% | 122% | 8.44% | 33.8% | 85.1% | 33.6% | 59.9% | < 0% | < 0% | 14.1% | 14.2%
c1cc(CN2CCCNCCNCCCNCC2)ccc1CN1CCCNCCNCCCNCC1 | 104% | 109% | -0.261% | 7.81% | 31% | 16.7% | 34.9% | 6.22% | < 0% | < 0% | < 0%
O=C(O)c1ccc(-n2nc(-c3ccccc3O)nc2-c2ccccc2O)cc1 | 85.7% | 106% | 3.21% | 8.04% | < 0% | -5.88% | -5.43% | < 0% | < 0% | < 0% | < 0%
Oc1cccc(C(Nc2nccs2)c2ccc3cccnc3c2O)c1 (stereo not given) | 57.5% | 42.1% | 9.72% | 24.1% | 65.5% | 80% | 91.8% | < 0% | 59.3% | 7.2% | 57.3%
NCC(=O)Nc1ccc(-n2nc(C(F)(F)F)cc2-c2ccc3c(ccc4ccccc43)c2)cc1 | 124% | 64.1% | 9.92% | 22.9% | 12.6% | 1.4% | 67.6% | 31% | 93.6% | < 0% | < 0%
Cc1onc(-c2ccccc2)c1-c1ccc(S(N)(=O)=O)cc1 | 120% | 106% | -1.58% | 12.1% | 41.6% | 48.8% | 77.5% | 1.41% | < 0% | 0.106% | < 0%
Nc1nnnn1CCOc1c2[nH]c3ccc(Cl)cc3c2cc2c1[nH]c1ccc(Cl)cc12 | 98.6% | 121% | 5.71% | < 0% | < 0% | 11.9% | 95.2% | < 0% | < 0% | < 0% | 31.2%
